Test [1] has as its target Lysosomal acid glucosylceramidase (Homo sapiens) (UniProt P04062). Kind of test: Glucocerebrosidase-p2 (AID 348; in the data active = potency below about 10 µM; note: potency is the fitted concentration of half-maximal effect). The note with it: purified GBA, blue fluorogenic substrate, 40 min. The method, boiled down: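 Compounds titrated from 0.6 nM upwards against 0.2 nM enzyme in pH 5.9 citric acid/KH2PO4, taurocholate, tween-20; blue fluorogenic substrate 80 uM, 40 min room temperature, stopped and read Ex 365/Em 440 for AC50.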

Test [2] can be described thus: AP1 Signaling Pathway (AID 357; active = well fitted curve in either direction with a large enough effect, not every such curve was filed as active;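 note: ME-180 reporter cells stimulated with EGF at its EC50 level; % is set by controls: 0 for no effect and ±100 for the full control effect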). The following applies: ME-180 AP-1-bla reporter, EGF-induced, beta-lactamase ratio, 5 h; at 7.69 µM (top of the series) unless noted. In a few lines: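 Beta-lactamase reporter under AP-1 response element, ME-180 background. Stimulus: EC50 EGF. Compound exposure 5 h, 37 °C. Detection: CCF4, 2.5 h RT, 460/530 nm. Values: AC50 from titration.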

The target in test [3] is Cytochrome P450 1A2 (Homo sapiens) (UniProt P05177). Kind of test: p450-cyp1a2 (AID 410; calls by dose curve; note: potency is the fitted concentration of half-maximal effect). The following applies: recombinant CYP1A2, luciferin-ME demethylation, luminescence; series mostly up to 57 µM. The method, boiled down: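 Human CYP1A2 (20nM) demethylated Luciferin-ME at its Km (100uM) in 100mM KPO4. After 10 min compound preincubation, NADPH regeneration ran the reaction 60 min at room temperature. Luciferin was read by luminescence, normalized to 57 uM furafylline.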
Sequence of Cytochrome P450 1A2 (Homo sapiens) (P05177 whole entry, looked up): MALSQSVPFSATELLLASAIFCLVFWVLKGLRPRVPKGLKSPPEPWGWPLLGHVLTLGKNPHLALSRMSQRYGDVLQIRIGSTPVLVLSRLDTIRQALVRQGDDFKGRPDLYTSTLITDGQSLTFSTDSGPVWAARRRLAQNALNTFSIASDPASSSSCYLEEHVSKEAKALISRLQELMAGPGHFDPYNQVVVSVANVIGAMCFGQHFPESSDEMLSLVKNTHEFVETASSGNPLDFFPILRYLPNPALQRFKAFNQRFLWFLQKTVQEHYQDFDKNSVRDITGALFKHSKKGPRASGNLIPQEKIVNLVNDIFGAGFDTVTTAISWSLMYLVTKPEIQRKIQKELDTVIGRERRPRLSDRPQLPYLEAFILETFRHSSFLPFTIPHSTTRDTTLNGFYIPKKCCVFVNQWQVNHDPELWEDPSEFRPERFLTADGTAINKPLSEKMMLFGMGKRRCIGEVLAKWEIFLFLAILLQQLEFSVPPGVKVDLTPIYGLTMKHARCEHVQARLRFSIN

The nature of test [4]: NFAT Signaling Pathway (AID 444; active = well fitted curve in either direction with a large enough effect, not every such curve was filed as active;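 note: carbachol stimulus at about its EC50 of 1 µM final; % is set by controls: 0 for no effect and ±100 for the full control effect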). The following applies: Jurkat NFAT-bla M1, carbachol, beta-lactamase ratio, 5 h; at 7.69 µM (top of the series) unless noted. In a few lines:
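Jurkat cells carrying an NFAT-driven β-lactamase reporter and co-transfected muscarinic M1 receptor were treated with compound plus carbachol (1 uM final, an EC50 level) for 5 h at 37 °C. CCF4 loading followed for 1 h at RT; 460/530 nm ratio gave %activity.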

The nature of test [5]: Stat Signaling Pathway (AID 446; active = well fitted curve in either direction with a large enough effect, not every such curve was filed as active;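 note: ME-180 cervical cancer cells given 40 pM IL-6 alongside compound; SIE-controlled beta-lactamase reporter measured as 460/530 nm FRET emission ratio; % is set by controls: 0 for no effect and ±100 for the full control effect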). The following applies: ME-180 SIE beta-lactamase reporter, IL-6 stimulated, 5 h; at 7.69 µM (top of the series) unless noted. In a few lines: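 ME-180 SIE-bla cells; overnight plating; cpd + IL-6 40 pM, 5 h, 37 C; LiveBLAzer 2.5 h RT; 460/530 nm emission ratio. Normalized to 300 pM IL-6 and 125 nM JAK inhibitor controls.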
In test [6] the target is Glucocorticoid receptor (Homo sapiens) (UniProt P04150). Put plainly: GR-GFP Redistribution (AID 450;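 active = compounds whose dose series gives a full or clear partial fitted curve of increased nuclear translocation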; note: potency is the fitted concentration of half-maximal effect). The following applies: U2OS GR-GFP nuclear translocation, laser cytometry, 2 h.
Sequence of Glucocorticoid receptor (Homo sapiens) (P04150 whole entry, looked up, the tested form may be a part): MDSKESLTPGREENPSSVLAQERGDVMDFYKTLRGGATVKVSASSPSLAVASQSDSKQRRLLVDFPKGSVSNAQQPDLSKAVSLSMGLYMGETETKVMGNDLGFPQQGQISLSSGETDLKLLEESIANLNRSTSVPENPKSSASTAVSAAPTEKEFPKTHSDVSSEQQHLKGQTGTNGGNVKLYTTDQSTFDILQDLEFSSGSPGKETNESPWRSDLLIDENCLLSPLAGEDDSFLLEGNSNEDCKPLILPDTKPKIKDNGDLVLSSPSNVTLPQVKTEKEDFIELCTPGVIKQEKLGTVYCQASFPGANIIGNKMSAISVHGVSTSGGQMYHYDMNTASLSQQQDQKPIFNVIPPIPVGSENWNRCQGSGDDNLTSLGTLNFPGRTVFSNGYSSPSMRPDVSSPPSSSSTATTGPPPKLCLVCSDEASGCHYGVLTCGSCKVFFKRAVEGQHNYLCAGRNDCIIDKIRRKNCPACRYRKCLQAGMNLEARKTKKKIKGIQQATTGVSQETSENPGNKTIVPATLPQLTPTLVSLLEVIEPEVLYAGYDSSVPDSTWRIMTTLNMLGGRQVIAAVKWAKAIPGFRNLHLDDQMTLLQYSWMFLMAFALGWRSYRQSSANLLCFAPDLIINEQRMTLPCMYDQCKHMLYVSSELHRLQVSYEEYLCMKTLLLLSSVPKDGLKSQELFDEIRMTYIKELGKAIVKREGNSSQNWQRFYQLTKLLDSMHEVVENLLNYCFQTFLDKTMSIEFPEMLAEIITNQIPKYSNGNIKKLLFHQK
For test [7] the target is unchanged. Kind of test: GR-EFC Redistribution (AID 451; calls by dose curve; note: potency is the fitted concentration of half-maximal effect). The note with it: CHO-K1 GR-EFC translocation, beta-gal luminescence, 2 h. In a few lines: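 CHO-K1 cells stably expressing nuclear-localized β-gal enzyme acceptor and GR fused C-terminally to the enzyme donor fragment; ligand-driven nuclear translocation restores β-gal by complementation. Compounds titrated up to 46 uM final, 2 h at 37 °C; luminescence read.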

For test [8], the target named is Mitogen-activated protein kinase 10 (Mus musculus) (UniProt Q61831). Kind of test: JNK3 AlphaScreen Assay (AID 530; active = well fitted curve in either direction with a large enough effect, not every such curve was filed as active;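 note: kinase came from lysate of stimulated human HepG2 cells; % is set by controls: 0 for no effect and ±100 for the full control effect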). The note with it: JNK3 lysate, c-Jun phosphorylation; series mostly up to 57.1 µM. In a few lines: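 JNK3 came from HepG2 lysates pre-activated with IL-1beta and TNF-alpha and phosphorylated biotinylated GST-cJun (1-79) at 10 uM ATP, pH 7.6, room temperature. Compounds were titrated. AlphaScreen signal used anti-phospho-cJun (Ser73) antibody.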
On the technique in general: Alpha assays give light when donor and acceptor beads are brought close together.

In test [9] the target is Cytochrome P450 3A4 (Homo sapiens) (UniProt P08684). Put plainly: qHTS Assay for Inhibitors and Substrates of Cytochrome P450 3A4 (AID 884). Note: potency is the fitted concentration of half-maximal effect; nearly all actives have a fitted effect of over 50% in size. The note with it: recombinant CYP3A4, Luciferin-PPXE luminescence; series mostly up to 57.1 µM. The method, boiled down:
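20 nM human CYP3A4 with 25 uM Luciferin-PPXE (at KM) in 200 mM KPO4, preincubated 10 min with compound; NADPH regeneration started a 60 min RT reaction. Luciferin detected by luminescence, normalized to 57 uM ketoconazole as full inhibition.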
(qHTS replaces the single test concentration by a dilution series.)

The target is the same in test [10]. Kind of test: qHTS Assay for Activators of Cytochrome P450 3A4 (AID 885). Note: nearly all actives have a fitted effect of over 65% in size. The following applies: recombinant CYP3A4, Luciferin-PPXE luminescence, 60 min; series mostly up to 57.1 µM. In a few lines:
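20nM CYP3A4 + 25uM Luciferin-PPXE (=KM), 200mM KPO4; cpd 10 min RT; NADPH regen, 60 min RT; stop w/ detection buffer, 20 min; luminescence. Normalized to 57 uM ketoconazole.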

Test [11] addresses Cytochrome P450 2D6 (Homo sapiens) (UniProt P10635). Kind of test: qHTS Assay for Inhibitors and Substrates of Cytochrome P450 2D6 (AID 891). Note: potency is the fitted concentration of half-maximal effect; nearly all actives have a fitted effect of over 60% in size. The following applies: recombinant CYP2D6, luciferin-ME EGE luminescence; series mostly up to 57.1 µM. The method, boiled down:
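Human CYP2D6 (5 nM) with 30 uM Luciferin-ME EGE (at Km) in 100 mM KPO4, compound preincubated 10 min, then NADPH regeneration system for 60 min at room temperature. Luciferin read by luminescence; normalized to 1.43 uM quinidine.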

A short description of test [12]: Confirmation and Secondary Assay for Modulators of Hemoglobin Beta Chain Splicing at IVS2 654 locus (AID 910).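 Note: per-well total GFP intensity by laser scanning cytometry after 2-day treatment; % of control where 0% means no effect.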 The note with it: HeLa EGFP-654 splicing reporter, GFP fluorescence, 48 h; series mostly up to 38.3 µM. In a few lines: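 HeLa cells stably carrying EGFP interrupted by mutant beta-globin IVS2-654 intron (CMV-driven) were treated with compound for 2 days at 37C; corrected splicing was scored as total peak GFP intensity per well (488 nm excitation, 500-520 nm emission).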

A short description of test [13]: Confirmation and Secondary Assay for Modulators of Hemoglobin Beta Chain Splicing at IVS2 705 locus (AID 930).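 Note: HeLa cells stably expressing the EGFP-705 splicing reporter; % of control where 0% means no effect.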 The note with it: HeLa EGFP-705 splicing reporter, GFP fluorescence, 48 h; series mostly up to 38.3 µM. The method, boiled down: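 Restored EGFP fluorescence after 2-day compound exposure reports splicing correction in IVS2-705 EGFP reporter HeLa cells; positive control was 500 nM splice-blocking PNA oligo. Signal measured as well total peak GFP intensity (488 nm excitation).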

Test [14] is described as follows: qHTS Assay for Lipid Storage Modulators (AID 1519; calls by dose curve). The note with it: Drosophila S3 cells, BODIPY lipid droplet/cell ratio, laser cytometry, cells loaded with oleic acid; for activity change, negative = inhibition: at 57.5 µM (top of the series). The method, boiled down:
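Cells seeded at 5,000 per well were treated with compounds over a concentration series and loaded with oleic acid (400 uM, as added). Lipid droplet fluorescence (488 nm excitation, 500-530 nm channel) was read by laser-scanning cytometry and normalized to 20 uM Triacsin C.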

Test [15] addresses Ubiquitin carboxyl-terminal hydrolase 1 (Homo sapiens) (UniProt O94782). Put plainly: Inhibitors of USP1/UAF1: Pilot qHTS (AID 504865). Note: nearly all actives have a fitted effect of over 35% in size. Note: potency is the fitted concentration of half-maximal effect. The following applies: purified USP1/UAF1, Ub-rhodamine cleavage fluorescence; series mostly up to 54.9 µM. In a few lines: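 Kinetic fluorescence assay: 1nM USP1/UAF1, 15 min compound preincubation, then 150nM Ub-Rho; 480/540 nm.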
A short description of test [16]: Primary qHTS for small molecule stabilizers of the endoplasmic reticulum resident proteome: Secreted ER Calcium Modulated Protein (SERCaMP) assay (AID 1508630). Note: % is set by controls: 0 for no effect and ±100 for the full control effect. The note with it: SH-SY5Y GLuc-SERCaMP (Gaussia luciferase released on ER calcium loss) secretion, thapsigargin, luminescence; series mostly up to 38.4 µM. In a few lines: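 GLuc-SERCaMP-expressing SH-SY5Y cells, pretreated 16 h with compound, are challenged with thapsigargin to empty ER calcium stores; after 4 h, coelenterazine is added directly to the medium and luminescence is imaged.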

Test [17] concerns the target 3',5'-cyclic-AMP phosphodiesterase 4B (Homo sapiens) (UniProt Q07343). Kind of test: qHTS Assay for Inhibitors of PDE-IV (AID 607; active = well fitted activation curve with a large enough effect in the main read-out, with a control signal flat, not every such curve was filed as active; note: % of control where 0% means no effect). The note with it: HEK293 ACTOne CNG channel cells, membrane potential fluorescence; series mostly up to 22.9 µM. In a few lines:
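ACTOne HEK293 cells carry a modified cAMP-gated CNG channel and express endogenous PDE4; plated 1000 cells/well, compounds up to 22.9 uM final. Membrane-potential dye fluorescence (ex 535/em 590) was read; parental cells received 10 uM forskolin + 100 uM RO 20-1724.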

Test [18] has as its target Cytochrome P450 2C19 (Homo sapiens) (UniProt P33261). Kind of test: qHTS Assay for Inhibitors and Substrates of Cytochrome P450 2C19 (AID 899). Note: potency is the fitted concentration of half-maximal effect; nearly all actives have a fitted effect of over 60% in size. The note with it: recombinant CYP2C19, luciferin-H EGE luminescence; series mostly up to 57.1 µM. In a few lines: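 NADPH-dependent conversion of Luciferin-H EGE (10uM, at KM) by 5nM enzyme in 50mM KPO4, 60 min at 37C following 10 min compound preincubation. Stopped with luciferin detection buffer; luminescence read after 20 min.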

The mark [19] stands for this setting: measured here: cell count channel max response.
The mark [20] stands for this setting: measured here: lipid channel max response.

Each structure is given as a SMILES string. Inconclusive results are not listed. Calls of active or inactive are those of the source. Unless noted, calls come from the whole dose curve; as a rule, active = well fitted curve in the direction sought with a large enough effect; inconclusive = small, poorly fitted or top-dose-only effect, or another doubt; inactive = no such curve, though single readings can be large; an effect the other way counts as inactive or inconclusive.

Sequence of 3',5'-cyclic-AMP phosphodiesterase 4B (Homo sapiens) (Q07343 whole entry, looked up): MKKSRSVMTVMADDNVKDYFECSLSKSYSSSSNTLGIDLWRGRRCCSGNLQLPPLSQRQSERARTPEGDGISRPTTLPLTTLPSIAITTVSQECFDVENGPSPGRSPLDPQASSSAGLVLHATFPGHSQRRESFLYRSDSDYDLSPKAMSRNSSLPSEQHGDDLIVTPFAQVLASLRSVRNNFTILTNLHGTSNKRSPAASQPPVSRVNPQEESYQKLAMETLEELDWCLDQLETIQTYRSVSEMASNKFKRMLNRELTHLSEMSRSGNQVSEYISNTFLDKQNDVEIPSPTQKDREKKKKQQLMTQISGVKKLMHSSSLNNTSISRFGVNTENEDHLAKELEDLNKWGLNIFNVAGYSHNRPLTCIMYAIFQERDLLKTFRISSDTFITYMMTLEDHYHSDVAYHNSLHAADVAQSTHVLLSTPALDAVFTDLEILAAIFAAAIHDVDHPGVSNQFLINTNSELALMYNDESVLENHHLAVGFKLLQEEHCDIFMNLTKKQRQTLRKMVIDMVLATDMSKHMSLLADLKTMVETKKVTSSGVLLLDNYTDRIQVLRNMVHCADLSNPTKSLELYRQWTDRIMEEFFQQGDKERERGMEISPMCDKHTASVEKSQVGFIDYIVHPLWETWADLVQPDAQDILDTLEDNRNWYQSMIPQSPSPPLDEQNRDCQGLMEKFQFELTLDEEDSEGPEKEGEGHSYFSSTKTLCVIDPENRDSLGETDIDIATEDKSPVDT
Sequence of Ubiquitin carboxyl-terminal hydrolase 1 (Homo sapiens) (O94782 whole entry, looked up): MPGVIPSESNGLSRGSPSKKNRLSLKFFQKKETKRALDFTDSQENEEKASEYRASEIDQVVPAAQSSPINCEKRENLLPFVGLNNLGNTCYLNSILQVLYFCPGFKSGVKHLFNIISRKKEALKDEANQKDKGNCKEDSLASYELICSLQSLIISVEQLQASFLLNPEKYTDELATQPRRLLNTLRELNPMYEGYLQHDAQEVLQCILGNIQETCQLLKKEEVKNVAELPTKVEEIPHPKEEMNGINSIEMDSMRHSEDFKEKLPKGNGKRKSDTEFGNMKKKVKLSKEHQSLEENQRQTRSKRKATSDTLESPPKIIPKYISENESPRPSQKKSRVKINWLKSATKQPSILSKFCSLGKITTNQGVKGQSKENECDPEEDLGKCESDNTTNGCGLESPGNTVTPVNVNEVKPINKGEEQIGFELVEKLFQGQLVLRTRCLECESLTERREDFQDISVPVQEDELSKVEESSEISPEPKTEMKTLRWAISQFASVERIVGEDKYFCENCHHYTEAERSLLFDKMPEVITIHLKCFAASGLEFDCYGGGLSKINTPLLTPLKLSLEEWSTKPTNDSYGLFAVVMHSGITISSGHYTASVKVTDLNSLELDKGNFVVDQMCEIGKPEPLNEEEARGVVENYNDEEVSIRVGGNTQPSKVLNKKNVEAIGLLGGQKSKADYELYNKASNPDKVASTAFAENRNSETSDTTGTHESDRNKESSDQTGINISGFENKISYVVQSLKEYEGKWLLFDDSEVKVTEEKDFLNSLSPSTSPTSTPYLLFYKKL
Sequence of Lysosomal acid glucosylceramidase (Homo sapiens) (P04062 whole entry, looked up): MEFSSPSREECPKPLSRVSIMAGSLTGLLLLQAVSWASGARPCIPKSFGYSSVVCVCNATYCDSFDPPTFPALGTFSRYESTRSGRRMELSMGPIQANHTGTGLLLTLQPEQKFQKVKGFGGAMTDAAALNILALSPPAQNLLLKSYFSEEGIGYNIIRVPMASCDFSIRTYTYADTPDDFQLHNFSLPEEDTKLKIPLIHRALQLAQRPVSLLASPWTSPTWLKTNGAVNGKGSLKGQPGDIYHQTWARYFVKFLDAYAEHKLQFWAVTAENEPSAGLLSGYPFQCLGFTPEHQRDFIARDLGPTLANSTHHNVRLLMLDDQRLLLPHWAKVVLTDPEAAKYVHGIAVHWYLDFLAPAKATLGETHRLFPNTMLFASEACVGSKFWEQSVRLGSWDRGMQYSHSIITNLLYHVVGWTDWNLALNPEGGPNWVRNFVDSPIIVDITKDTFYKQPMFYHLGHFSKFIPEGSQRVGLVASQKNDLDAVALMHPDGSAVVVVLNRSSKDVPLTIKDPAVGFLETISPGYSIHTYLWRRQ
Sequence of Cytochrome P450 3A4 (Homo sapiens) (P08684 whole entry, looked up): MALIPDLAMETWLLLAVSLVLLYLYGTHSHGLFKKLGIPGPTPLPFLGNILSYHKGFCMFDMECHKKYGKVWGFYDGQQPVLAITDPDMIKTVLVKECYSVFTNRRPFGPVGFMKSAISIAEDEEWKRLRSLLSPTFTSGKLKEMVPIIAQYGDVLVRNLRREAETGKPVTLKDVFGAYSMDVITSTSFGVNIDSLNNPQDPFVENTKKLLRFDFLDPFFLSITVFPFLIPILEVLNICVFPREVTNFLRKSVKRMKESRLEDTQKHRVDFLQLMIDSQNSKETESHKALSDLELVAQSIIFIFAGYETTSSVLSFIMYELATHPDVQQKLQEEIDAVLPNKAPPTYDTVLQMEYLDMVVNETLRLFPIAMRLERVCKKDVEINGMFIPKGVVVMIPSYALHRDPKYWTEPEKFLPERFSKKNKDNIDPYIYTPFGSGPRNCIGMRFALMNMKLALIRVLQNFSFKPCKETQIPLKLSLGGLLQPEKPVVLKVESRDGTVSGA
Sequence of Cytochrome P450 2D6 (Homo sapiens) (P10635 whole entry, looked up): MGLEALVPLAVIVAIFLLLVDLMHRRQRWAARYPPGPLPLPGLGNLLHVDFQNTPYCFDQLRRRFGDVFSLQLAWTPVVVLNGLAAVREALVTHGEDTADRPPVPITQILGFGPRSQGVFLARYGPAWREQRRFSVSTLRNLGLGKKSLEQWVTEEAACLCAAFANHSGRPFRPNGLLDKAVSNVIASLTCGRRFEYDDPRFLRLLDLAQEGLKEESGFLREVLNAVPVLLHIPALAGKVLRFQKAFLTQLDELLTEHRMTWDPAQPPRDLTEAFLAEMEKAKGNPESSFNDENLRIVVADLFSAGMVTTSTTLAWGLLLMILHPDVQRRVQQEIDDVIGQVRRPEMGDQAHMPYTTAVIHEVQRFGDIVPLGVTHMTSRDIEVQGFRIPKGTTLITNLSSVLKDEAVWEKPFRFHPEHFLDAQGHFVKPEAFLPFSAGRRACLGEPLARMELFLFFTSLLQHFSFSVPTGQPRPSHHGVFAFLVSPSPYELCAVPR
Sequence of Cytochrome P450 2C19 (Homo sapiens) (P33261 whole entry, looked up): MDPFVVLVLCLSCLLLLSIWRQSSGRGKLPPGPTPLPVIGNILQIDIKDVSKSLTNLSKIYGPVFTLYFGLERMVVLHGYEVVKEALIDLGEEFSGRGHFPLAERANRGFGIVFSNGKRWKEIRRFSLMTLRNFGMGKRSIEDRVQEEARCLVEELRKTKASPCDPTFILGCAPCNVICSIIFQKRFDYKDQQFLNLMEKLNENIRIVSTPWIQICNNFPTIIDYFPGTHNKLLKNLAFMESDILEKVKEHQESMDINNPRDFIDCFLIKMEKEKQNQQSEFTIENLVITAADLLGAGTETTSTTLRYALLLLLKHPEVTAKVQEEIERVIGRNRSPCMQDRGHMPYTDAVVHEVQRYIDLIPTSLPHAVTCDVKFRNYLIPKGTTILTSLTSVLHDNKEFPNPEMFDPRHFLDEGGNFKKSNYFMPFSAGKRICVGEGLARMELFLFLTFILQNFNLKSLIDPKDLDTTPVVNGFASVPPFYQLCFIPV

On to `c1cncc(CNc2nc(-c3ccoc3)nc3ccccc23)c1`, for which the Potency in test [1] was > 11.4 µM (inactive); in [3], 0.398 µM (active); in test [6], > 46 µM (inactive); in [7] it was > 46 µM (inactive); in test [9], 7.94 µM (active); in test [11], 5.01 µM (active). Moreover, in test [15], the Potency was 44.7 µM (active). The activity change, negative = inhibition in [2] was 1.41% (inactive); in test [4] it was -9.01% (inactive); in [14] it was 12.2% (inactive). In [5], the activity, negative = inhibition was -4.87% (inactive). Further, the call in [8], in test [12] and in test [13] was inactive. The Potency result in test [10] and in [16] was “inactive” throughout. For the same compound, the max response in test [14] (setting [19]) was found to be 2.22%; in test [14] (setting [20]), 16.5%.

Consider `CN(Cc1ccco1)c1ncnc2ccc(-c3cccc(C#N)c3)cc12`, for which the Potency in [1] was > 11.4 µM (inactive); in test [3] it was 0.501 µM (active); in test [6] it was > 46 µM (inactive); in test [7] it was > 46 µM (inactive); in test [18] it was 6.31 µM (active). Also, the figures for the activity change, negative = inhibition in test [2], in [4] and in test [14] were 6.41% (inactive), 19.8% (inactive) and 6.34% (inactive), respectively. In addition, in test [5], the activity, negative = inhibition was -5.78% (inactive). Besides, the compound was classed as inactive in test [8], in test [12] and in test [13]. Moreover, the Potency result in test [17], in [10], in test [15] and in [16] was “inactive” each time. For the same compound, the results for the max response in test [14] (setting [19]) and in test [14] (setting [20]) were -3.6% and 2.39%, respectively.

For the compound `Cc1cnc(CNc2ncncc2-c2ccccc2C#N)cn1`, the Potency in test [1] is > 11.4 µM (inactive); in test [3] it was 0.251 µM (active); in test [6] it was > 46 µM (inactive); in test [7] it was > 46 µM (inactive). Besides, the activity change, negative = inhibition in test [2] is 8.99% (inactive); in test [4] it was -5.21% (inactive); in test [14], 8.38% (inactive). In [5], the activity, negative = inhibition is -4.72% (inactive). For the same compound, the outcome in test [8], in [12] and in test [13] was inactive. The Potency result in [17], in test [10], in test [15] and in test [16] was “inactive” in each case. In addition, the max response in [14] (setting [19]) is 14%; in test [14] (setting [20]), 24.3%.

For `Cc1cnc(CNc2ccnc(-c3ccccc3Cl)n2)cn1`, the Potency in [1] was > 11.4 µM (inactive); in [3], 12.6 µM (active); in [6] it was > 46 µM (inactive); in test [7] it was > 46 µM (inactive). Further, the activity change, negative = inhibition in [2] is -1.45% (inactive); in test [4], -3.33% (inactive); in test [14], 7.03% (inactive). Further, in test [5], the activity, negative = inhibition was 7.09% (inactive). Moreover, the result in [8], in [12] and in test [13] was inactive. Further, the Potency result in test [17], in [15] and in [16] was “inactive” throughout. For the same compound, the max response in test [14] (setting [19]) came out at 7.84%; in test [14] (setting [20]), 16.2%.

For `N#Cc1cccc(-c2cc(NCc3cccs3)ncn2)c1`, the Potency in test [1] is > 11.4 µM (inactive); in test [3] it was 0.794 µM (active); in [6], > 46 µM (inactive); in [7], > 46 µM (inactive). For the same compound, the figures for the activity change, negative = inhibition in test [2], in [4] and in test [14] were -6.14% (inactive), 12.6% (inactive) and 3.14% (inactive), respectively. Moreover, the activity, negative = inhibition in [5] is -3.35% (inactive). The compound was classed as inactive in test [8], in test [12] and in test [13]. The Potency entry in test [17], in test [10], in test [15] and in [16] was “inactive” in each case. Besides, the values for the max response in test [14] (setting [19]) and in test [14] (setting [20]) were -10.3% and -10.9%, respectively.

The values above are taken from PubChem BioAssay (NCATS).
